The source of these data is PubChem BioAssay (EPA / NIEHS).

Usually AC50 stands for the concentration giving half of the maximal activity seen.

SMILES strings stand for the structures. Activity calls are given as the source filed them. The calls were made as follows: active = hit-call score of the fitted dose curve at least 0.9, where 1 is the maximum; inactive = score below 0.9.

A short description of this assay: ATG_E_Box_CIS: Attagene CIS-FACTORIAL HepG2 Assay for human Enhancer Box (E-box) (AID 2282936). Particulars: HepG2 E-box cis-reporter transcription, actives raise or lower the signal. As to the method: ATG_CIS is a cell-based, multiplexed-readout assay that uses HepG2, a human liver cell line, with measurements taken at 24 hours after chemical dosing in a 24-well plate.ATG_E_Box_CIS is one of 52 assay component(s) measured or calculated from the ATG_CIS assay. It is designed to make measurements of mRNA induction, a form of inducible reporter, as detected with fluorescence intensity signals by Reverse transcription polymerase chain reaction (RT-PCR) and Capillary electrophoresis technology.Data from the assay component ATG_E_Box_CIS was analyzed into 1 assay endpoint. This assay endpoint, ATG_E_Box_CIS, was analyzed with bidirectional fitting relative to DMSO as the negative control and baseline of activity. Using a type of inducible reporter, measures of mRNA for gain or loss-of-signal activity can be used to understand the reporter gene at the transcription factor-level as they relate to the gene USF1. Furthermore, this assay endpoint can be referred to as a primary readout, because this assay has produced multiple assay endpoints where this one serves a reporter gene function. To generalize the intended target to other relatable targets, this assay endpoint is annotated to the dna binding intended target family, where the subfamily is basic helix-loop-helix protein.
Human liver HepG2 cells are transiently transfected with multiple reporter transcription units (MRTUs) in 6-well plates using FuGene 6 reagent (Roche; 3 ml FuGene/1 mg DNA). The MRTU constructs are regulated by a cis-regulating element (promoter). […] A major difference between the CIS and TRANS system is that in CIS activities of endogenous TFs are measured, whereas the TRANS assay evaluates changes in activities of exogenous, chimeric NR-Gal4 proteins. […] At the end of 24 hour incubation, total RNA was isolated using TriZol reagent (Invitrogen). The isolated RNA is then reverse-transcribed using oligo(dT) primer and Mo-MLV reverse transcriptase (Invitrogen) with DNAse I (Ambion) treatment for 30 min. The one-tenth of the produced cDNA was amplified by PCR using Taq DNA polymerase (Invitrogen) and two reporter sequence-specific primers. The PCR products were fluorescently labeled by primer extension with 6-arboxyfluorescein (6-FAM) 5'-labeled reporter sequence-specific primer (2 min at 95 C, 20 s at 68 C and 10 min at 72 C) and these products were digested with 5U of HpaI (New England Biolabs) for 2h at 37 C. The fragments were purified using Qiaquick PCR columns (Qiagen), analyzed on an ABI 3130xL genetic analyzer (Applied Biosystems) with peak positions identified by using a set of X-rhodamine (ROX)-labeled MapMarker1000 molecular weight standards (BioVentures). The raw capillary electrophoresis data was processed using Attagraph software (Attagene).
On to `CCCCCCCCCCCCCCCC[N+](C)(C)C`, for which the AC50 was 48.7 µM (active).

Take `ClCC(Cl)Cl`: the outcome was inactive.

`CCC(C)c1cc([N+](=O)[O-])cc([N+](=O)[O-])c1OC(=O)C=C(C)C` (stereo not given): the AC50 was 17.7 µM (active).

In the case of `CCN(CC)C(=S)S`, the outcome was inactive.

On to `CN1C(=O)CCS(=O)(=O)C1c1ccc(Cl)cc1` (stereo not given), for which the result was inactive.

Take `O=C(O)CCCc1ccc(N(CCCl)CCCl)cc1`: the result was inactive.

For the compound `CCc1cccc(C)c1N(C(=O)CCl)[C@@H](C)COC`, the outcome was inactive.

Turning to `[Cl][Sb]([Cl])[Cl]`, the result was inactive.

On to `CC(=O)c1cc2c(cc1C)C(C)(C)C(C)CC2(C)C` (stereo not given), for which the result was inactive.

Turning to `SCc1ccco1`, the result was inactive.

In the case of `O=S(=O)(c1ccccc1)c1ccccc1`, the outcome was inactive.

In the case of `Nc1c(Cl)c(Cl)c(Cl)c(Cl)c1Cl`, the outcome was inactive.

Consider `CCOP(=O)(OCC)Oc1ccc([N+](=O)[O-])cc1`, for which the outcome was inactive.

In the case of `CC(Cc1ccc(C(C)(C)C)cc1)CN1C[C@@H](C)O[C@@H](C)C1` (stereo not given in full), the outcome was inactive.

On to `[CH3][Sn]([Cl])([Cl])[Cl]`, for which the outcome was inactive.

On to `CC1CCC(=O)O1` (stereo not given), for which the outcome was inactive.

For `CSc1nc(N=[N+]=[N-])nc(NC(C)C)n1`, the result was inactive.

Consider `CCNCC`, for which the result was inactive.

Turning to `O=[N+]([O-])c1cc(C(F)(F)F)c(Cl)c([N+](=O)[O-])c1Cl`, the AC50 was 5.43 µM (active).

Turning to `N#CCCCl`, the result was inactive.

Turning to `S=c1[nH]c2ccccc2[nH]1`, the result was inactive.

Consider `CC(C)(C)C(O)C(Oc1ccc(-c2ccccc2)cc1)n1cncn1` (stereo not given), for which the outcome was inactive.

Take `CN1C[C@H](C(=O)N[C@]2(C)O[C@@]3(O)[C@@H]4CCCN4C(=O)[C@H](Cc4ccccc4)N3C2=O)C=C2c3cccc4[nH]cc(c34)C[C@H]21`: the outcome was inactive.

For `Oc1ccc(C2(c3ccc(O)cc3)c3ccccc3-c3ccccc32)cc1`, the AC50 was 17 µM (active).

On to `CCOC(=O)NC(=S)Nc1ccccc1NC(=S)NC(=O)OCC`, for which the outcome was inactive.

Regarding `CN(C)CCC#N`, the outcome was inactive.

Take `Nc1ccccc1`: the outcome was inactive.

Take `C[N+](C)=CCl`: the result was inactive.

Turning to `CC(=O)/C=C/c1ccccc1`, the outcome was inactive.

Regarding `c1ccc(P(c2ccccc2)c2ccccc2)cc1`, the result was inactive.

For the compound `CC(=O)C=Cc1ccccc1`, the result was inactive.

As to `CCCCOC(=O)CCC(=O)OCCCC`, the result was inactive.

Take `CC=Cc1ccc2c(c1)OCO2`: the outcome was inactive.

Consider `Cc1ccccc1CCl`, for which the outcome was inactive.

Consider `CC(C)c1ccc(O)cc1`, for which the result was inactive.

In the case of `CCc1cc(C)cc(CC)c1-c1c(OC(=O)C(C)(C)C)n2n(c1=O)CCOCC2`, the result was inactive.

For `O=C(O)COc1ccccc1`, the outcome was inactive.

Consider `C=CC(=O)OCCO`, for which the result was inactive.

In the case of `CCCCCCC1CCOC1=O` (stereo not given), the outcome was inactive.

In the case of `C=CCc1ccc(OC(=O)Cc2ccccc2)c(OC)c1`, the outcome was inactive.
